Records with an inconclusive call do not appear. Where a call stands in place of a potency, no number is given. Calls of active or inactive are those of the source. The call rests on the fitted dose curve; in most records, active means well fitted inhibition curve with a large enough effect in the signal ratio in the repeat runs (not every such curve was filed as active); inconclusive means weak or mixed curves, or effect the other way; inactive means no such curve, though single readings can be large or run the other way; the % refers to the signal ratio.

Peroxisome proliferator-activated receptor delta (Homo sapiens), sequence (Q03181 whole entry, looked up): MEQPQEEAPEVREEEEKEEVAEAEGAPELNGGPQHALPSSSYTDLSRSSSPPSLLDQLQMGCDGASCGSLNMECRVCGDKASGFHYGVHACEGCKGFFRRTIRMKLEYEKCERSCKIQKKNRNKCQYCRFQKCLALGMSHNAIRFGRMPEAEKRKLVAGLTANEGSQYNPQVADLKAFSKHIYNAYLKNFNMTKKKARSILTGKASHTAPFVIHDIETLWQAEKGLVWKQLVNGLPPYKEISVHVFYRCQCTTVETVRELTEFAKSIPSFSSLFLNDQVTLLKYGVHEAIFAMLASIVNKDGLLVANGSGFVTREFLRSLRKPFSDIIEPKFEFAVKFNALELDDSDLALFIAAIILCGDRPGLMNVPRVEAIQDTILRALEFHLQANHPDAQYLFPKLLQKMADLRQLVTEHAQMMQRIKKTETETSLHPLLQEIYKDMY

The assay has as its target Peroxisome proliferator-activated receptor delta (Homo sapiens) (UniProt Q03181). The assay can be described thus: qHTS assay to identify small molecule antagonists of the peroxisome proliferator-activated receptor delta (PPARd) signaling pathway (AID 743215).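 Further: cells stimulated with agonist L165041 at 300 nM final during compound exposure.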 The following applies: HEK293H PPARd-UAS-bla, beta-lactamase FRET ratio, antagonist, 17 h; series mostly up to 62 µM. The source says:
U.S. Tox21 Program National Center for Advancing Translational Sciences [NCATS] NIH Chemical Genomics Center [NCGC] U.S. Environmental Protection Agency [EPA] National Institutes of Environmental Health Sciences [NIEHS] National Toxicology Program [NTP] U.S. Food and Drug Administration [FDA] Tox21 Assay Overview: The peroxisome proliferator-activated receptors (PPARs) are lipid-activated transcription factors of the nuclear receptor superfamily with three distinct subtypes namely PPAR alpha, PPAR delta (PPARd) and PPAR gamma. All these subtypes heterodimerizes with Retinoid X receptor (RXR) and have different physiological functions. […] To identify the compounds that inhibit PPAR-delta signaling, GeneBLAzer PPAR delta UAS-bla HEK293H cell line (Invitrogen, Carlsbad, CA, USA) containing a beta-lactamase reporter gene under the control of an Upstream Activator Sequence (UAS) was used to screen the Tox21 compound library.
Tox21 Assay Protocol Summary: PPARd-bla cells were dispensed at 3000 cells/5uL/well in 1536-well black wall/clear bottom plates using a Multidrop Combi (Thermo Fisher Scientific, Waltham, MA) dispenser. After the assay plates were incubated at 37 C and 5% CO2 for 5 h, 23 nL of compounds dissolved in DMSO, positive controls or DMSO only was transferred to the assay plate by a Pintool station (Kalypsys, San Diego, CA), followed by addition of 1ul L165041 (300 nM, final concentration in the wells). The assay plates were incubated at 37 C for 17 h, and then 1 uL of LiveBLAzerTM B/G FRET substrate was added using a Bioraptr Flying Reagent Dispenser (FRD) workstation (Beckman Coulter, Indianapolis, IN, USA). The assay plates were incubated at room temperature for 2 h and fluorescence intensity was measured by an Envision plate reader (PerkinElmer, Shelton, CT).
(Quantitative high-throughput screening tests each substance at several concentrations.)
For the molecule `Cc1ccc(N(CCO)CCO)cc1`, the Potency entry is “inactive”. Under `O=C(O)c1cc(Cl)cc(Cl)c1O` stands “inactive”; under `C=CCOC(=O)COCCC(C)C`, “inactive”; under `O=NN(CCCl)C(=O)NCCCl`, “inactive”.

Consider `O=C(O)/C=C/c1ccc(O)c(O)c1`, for which the Potency entry was “inactive”.

Take `CN=C(N)NC(=O)Nc1c(C)cccc1C`: the Potency result was “inactive”.

With `O=C(O)CCC(=O)OC[C@@H](NC(=O)C(Cl)Cl)[C@H](O)c1ccc([N+](=O)[O-])cc1`, the Potency result is “inactive”. With `CC1CCCO1` (stereo not given) the entry was “inactive”.

As to `CC(CO)(CO)C(=O)O`, the Potency entry was “inactive”. For `CC(C)c1ccc(C(=O)N=C(N)N)cc1S(C)(=O)=O`, the Potency result is “inactive”. Take `CC(C)(C)S`: the Potency entry is “inactive”. Under `Cc1ccccc1S(N)(=O)=O` stands “inactive”; under `COc1ccc(C2C(=O)c3ccccc3C2=O)cc1`, “inactive”; under `O=C(O)CO`, “inactive”. Under `Cc1ccc2nc(N)[nH]c(=O)c2c1Sc1ccncc1` stands “inactive”; under `CC(C)c1ccc(C#N)cc1`, “inactive”; under `CCC(CO)(CO)CO`, “inactive”. With `CC(=O)OC(C)C[N+](C)(C)C` (stereo not given) the entry was “inactive”; with `OCC(CO)n1cnc(-c2ccc(F)cc2)c1-c1ccnc(Oc2ccccc2)n1`, “inactive”; with `CC(=O)NCCO`, “inactive”. As for `COc1ccc(CCN(C)CCCN2CCc3cc(OC)c(OC)cc3CC2=O)cc1OC`, the Potency entry is “inactive”. Under `CC(C)OC(=O)c1ccccc1C(=O)OC(C)C` stands “inactive”.

As to `COc1cc(NC(C)CCCN)c2ncccc2c1` (stereo not given), the Potency entry is “inactive”.

In the case of `O=C1[C@@H]2[C@H]3CC[C@H](C3)[C@@H]2C(=O)N1CCCCN1CCN(c2ncccn2)CC1`, the Potency entry is “inactive”.

Turning to `CC(C)COC(=O)COc1cc(Cl)c(Cl)cc1Cl`, the Potency result is “inactive”. As for `CC(C)C(O)C(C)(C)CO` (stereo not given), the Potency entry was “inactive”. With `O=C(Oc1ccccc1)c1ccc2ccccc2c1O` the entry was “inactive”; with `CCCCCCC(O)CCCCCCCCCCC(=O)OC` (stereo not given), “inactive”; with `CNCc1ccc(NC(=O)c2c[nH]c3c2C(=O)CCC3)cc1`, “inactive”. With `Nc1ccc(S(=O)(=O)NCc2ccccc2)cc1` the entry was “inactive”.

Turning to `CCCCCCCCCCCCCCCCCC(=O)OCC(CC)CCCC` (stereo not given), the Potency entry is “inactive”. Under `CCN(CC)c1ccc(C(=C2C=CC(=[N+](CC)CC)C=C2)c2ccc(S(=O)(=O)O)cc2S(=O)(=O)[O-])cc1` stands “inactive”; under `C1=CCC2CC=CC2C1` (stereo not given), “inactive”. For `CSCC[C@H](NC(=O)[C@H](Cc1c[nH]c2ccccc12)NC(=O)CCNC(=O)OC(C)(C)C)C(=O)N[C@@H](CC(=O)O)C(=O)N[C@@H](Cc1ccccc1)C(N)=O`, the Potency entry is “inactive”. With `CCC(C)(C)C(=O)O` the entry was “inactive”; with `CC(C)COC(=O)c1ccc(O)cc1`, “inactive”.

With `N[C@@H](Cc1cc(I)c(O)c(I)c1)C(=O)O`, the Potency result is “inactive”.

For `CCN(CC)CCOc1ccccc1C(=O)CCc1ccccc1`, the Potency result is “inactive”. With `CC1CCCC(=O)C1=O` (stereo not given) the entry was “inactive”; with `CCCCCCC(O)CCOC(C)=O` (stereo not given), “inactive”.

The record behind these values is PubChem BioAssay (Tox21).
